Compound activity: PubChem BioAssay, National Center for Advancing Translational Sciences (NCATS)
EPAC1 ag – qHTS for Agonist of cAMP-regulated guanine nucleotide exchange factor 3 (EPAC1): primary screen; Potency, µM (series often up to 154 µM), inactives show at the top dose activation, hits mostly activators; EPAC1 agonist qHTS, biochemical assay; response scale: 100% = response to 6.5 mM cAMP; 0.073% of 360,000 active; Rap guanine nucleotide exchange factor 3 (Homo sapiens), O95398; further: nearly all actives have a fitted effect of over 60% in size
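Read-out is the fluorescence drop as BODIPY-GDP leaves Rap1B (480 nm excitation, 540 nm emission), recorded every 5 minutes over 30 minutes. Reactions held 100 nM EPAC1, 250 nM Rap1B–BODIPY-GDP and 50 uM GDP, with 6.5 mM cAMP setting full activation.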
EPAC2 antagonist – qHTS for Antagonist of cAMP-regulated guanine nucleotide exchange factor 2 (EPAC2): primary screen; EPAC2 GEF exchange of Rap1B-BODIPY-GDP, fluorescence; Potency, µM (titrated, usually from 114 µM), inactives show top-dose activity, negative = inhibition, most hits filed as inhibitors; 0.18% of 360,000 active; further: on the % scale 0 is the no-effect control and ±100 the full control effect; nearly all actives have a fitted effect of over 45% in size
USP1-UAF1 inh – Inhibitors of USP1/UAF1: Primary Screen; AID 743255, 2014; Potency, µM (series often up to 57.1 µM), without a hit: at the top dose activity change, negative = inhibition, most hits filed as inhibitors; recombinant USP1/UAF1, Ub-Rhodamine cleavage fluorescence; 0.23% of 390,000 active; Ubiquitin carboxyl-terminal hydrolase 1 (Homo sapiens), O94782; further: on the % scale 0 is the no-effect control and ±100 the full control effect; nearly all actives have a fitted effect of over 60% in size
Target sequence (O94782 whole entry, looked up): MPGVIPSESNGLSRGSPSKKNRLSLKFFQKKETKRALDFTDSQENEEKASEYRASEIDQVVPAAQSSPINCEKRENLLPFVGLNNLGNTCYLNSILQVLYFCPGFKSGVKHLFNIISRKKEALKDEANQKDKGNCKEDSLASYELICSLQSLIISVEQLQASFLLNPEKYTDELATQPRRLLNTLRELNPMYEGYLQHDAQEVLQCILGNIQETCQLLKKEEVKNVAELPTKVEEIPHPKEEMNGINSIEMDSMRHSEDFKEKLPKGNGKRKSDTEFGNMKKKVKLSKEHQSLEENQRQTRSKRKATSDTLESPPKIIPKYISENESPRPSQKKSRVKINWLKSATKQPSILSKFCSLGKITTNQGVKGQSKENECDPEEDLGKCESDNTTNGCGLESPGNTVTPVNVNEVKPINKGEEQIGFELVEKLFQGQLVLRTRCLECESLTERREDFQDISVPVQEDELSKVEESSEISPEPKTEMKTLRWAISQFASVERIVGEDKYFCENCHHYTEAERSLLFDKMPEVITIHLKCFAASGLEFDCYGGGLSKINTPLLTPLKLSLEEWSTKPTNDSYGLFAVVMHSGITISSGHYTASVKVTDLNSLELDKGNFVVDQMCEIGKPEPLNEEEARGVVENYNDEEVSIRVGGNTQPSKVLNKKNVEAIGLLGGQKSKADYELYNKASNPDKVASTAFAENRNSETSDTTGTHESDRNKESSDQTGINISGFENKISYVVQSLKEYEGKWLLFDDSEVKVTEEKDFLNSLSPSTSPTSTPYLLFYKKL
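High-throughput fluorogenic screen: 1nM USP1/UAF1 complex, Ub-Rho substrate 150nM final, 50mM HEPES pH 7.8 with 0.5mM EDTA, 0.1 mg/ml BSA, 1mM TCEP and 0.01% Tween-20.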
EPAC2 ag – qHTS for Agonist of cAMP-regulated guanine nucleotide exchange factor 4 (EPAC2): primary screen. EPAC2 activation, biochemical qHTS; response scale: 100% = 6.5 mM cAMP response. Potency, µM (doses to about 154 µM), without a hit: top-dose activation, actives largely listed as activators. 0.079% of 360,000 active; further: nearly all actives have a fitted effect of over 50% in size
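Nucleotide exchange monitored as fluorescence drop when BODIPY-GDP leaves Rap1B. Reaction: 100 nM EPAC2, 250 nM RAP1B-BODIPY-GDP, 50 uM GDP, room temperature, kinetic read over 30 min. Activity expressed relative to 6.5 mM cAMP.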
EPAC1 antagonist – qHTS for Antagonist of cAMP-regulated guanine nucleotide exchange factor 3 (EPAC1): primary screen; AID 720709, 2013; Potency, µM (titrated, usually from 115 µM), without a hit: at the highest dose activity change, negative = inhibition, hits mostly inhibitors; EPAC1 GEF assay, Rap1b-BODIPY-GDP exchange fluorescence; 0.14% of 360,000 active;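 further: plate controls were vehicle for no effect and positive control for full effect; nearly all actives have a fitted effect of over 50% in size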
Active calls of the source: *; i = inactive; ? = inconclusive; / = no result given. Shown are actives, neighbours in structure and some others; about 0.49% of the full set was active somewhere. The call rests on the fitted dose curve; in most records, active means well fitted curve in the direction sought with a large enough effect; inconclusive means small, poorly fitted or top-dose-only effect, or another doubt; inactive means no such curve, though single readings can be large; an effect the other way counts as inactive or inconclusive. Potency means the concentration at half of the fitted maximal effect.

SMILES	EPAC1 ag	EPAC2 antagonist	USP1-UAF1 inh	EPAC2 ag	EPAC1 antagonist
CC(=O)c1cc(C#N)c(N(C)Cc2ccccc2)nc1C	13%	50µM*	-11%	14%	-28%
CCCN1CCc2c(sc(NC(=O)c3ccc(S(=O)(=O)N(C)c4ccccc4)cc3)c2C(N)=O)C1	19%	0%	?	112µM*	5%
CCc1ccc(CNc2ccc3c(c2)ncn3CC)cc1	-6%	-12%	-21%	3%	?
COc1cc(/C=C(\C#N)C(=O)NCCc2ccccc2)cc(OC)c1O	-1%	4%	-24%	8%	3%
CCC(C)n1c(=O)c2sccc2n2c(CCCC(=O)Nc3ccc(F)cc3)nnc12 (stereo not given)	/	/	-15%	/	/
O=C(c1ccco1)[C@@H]1[C@@H]2C(=O)N(c3ccccc3)C(=O)[C@@H]2C2c3ccccc3C=CN21 (stereo not given in full)	9%	-2%	10µM*	11%	-12%
COc1cccc2c1C(=O)c1c(O)c3c(c(O)c1C2=O)C[C@@](O)(C(C)=O)C[C@@H]3O[C@H]1C[C@H](N)[C@H](O)[C@H](C)O1	4%	?	5.6µM*	-9%	15%
COc1cc(-c2c(CCO)sc3ccccc23)cc(OC)c1OC	0%	47µM*	/	7%	-4%
CCCN1CCN(CCNC(=O)Nc2cc(Cl)c(OC)cc2OC)CC1	/	/	-6%	/	/
CN(C)c1ccc(/C=C(\C#N)c2ccccc2)cc1	-6%	-5%	-24%	12%	0%
Oc1ccc(NCc2ccccc2OCc2ccccc2Cl)cc1	/	/	32µM*	/	/
CC1(C)Cc2c(sc(NC(=O)COc3cccc4ccccc34)c2C#N)C(C)(C)N1	-5%	15%	18µM*	8%	-17%
Cc1ccc(Cn2cc(CCC(=O)NCc3ccccc3F)c3ccccc32)cc1	/	/	-27%	/	/
Nc1ccc(-c2c3ccc(=O)cc-3oc3cc(O)ccc23)cc1C(=O)O	100µM*	i	22µM*	100µM*	i
CSC1=NSC2=NC(=O)/C(=C/c3coc4ccccc4c3=O)C(=N)N12	100µM*	93%	25µM*	89µM*	76%
Cc1cccc(N(C)c2nc3ccccc3c3nnc(C)n23)c1	/	/	-16%	/	/
CCC1CN(C(=O)Nc2ccc(Br)cc2F)c2ccccc2S1 (stereo not given)	/	/	-9%	/	/
Cc1cc2nc3c(=O)n(CCc4ccccc4)c(=O)[nH]c3nc2cc1N	?	75%	18µM*	100µM*	20%
C=CCOc1ccc(/C=C2\SC(=S)N(NS(=O)(=O)c3ccc(C)cc3)C2=O)cc1	-5%	-26%	?	-8%	50µM*
CC(C)CSC1=NSC2=NC(=O)/C(=C\c3cccs3)C(=N)N12	-9%	-8%	-11%	2%	-4%
Cc1cccc(N2CCN(S(=O)(=O)c3ccc4c(c3)CCN4C(=O)CCC(=O)O)CC2C)c1 (stereo not given)	56µM*	61%	-13%	13%	20µM*
COc1cccc(NC2=C(NCCO)C(=O)c3ccccc3C2=O)c1	3%	-16%	?	2%	-7%
CC(CNC(=O)c1ccc2nc(Cc3ccccc3)oc2c1)c1ccccc1 (stereo not given)	/	/	-30%	/	/
CCNC(=S)N/N=C/c1sc(N2CCCCC2)nc1-c1cccs1	-52%	?	?	1%	89µM*
COc1ccc(NC(=O)c2cc(C3CC3)nc3c2c(C)nn3-c2ccccc2)cc1OC	/	/	5%	/	/
SMILES	EPAC1 ag	EPAC2 antagonist	USP1-UAF1 inh	EPAC2 ag	EPAC1 antagonist
COc1ccc(/C(O)=C/C(=O)C(=O)NNC(=O)C(O)(c2ccccc2)c2ccccc2)cc1	7%	1%	-17%	3%	40µM*
COc1ccc(-c2cc(C(F)F)n3ncc(C(=O)N4CCc5ccccc54)c3n2)cc1	-15%	59%	-10%	100µM*	-18%
COc1ccc(C(=O)c2ccccc2Cl)cc1	8%	-26%	-10%	16%	9%
Cc1ccc(-c2cc3c(n2-c2ccc(F)cc2)CC(C)(C)CC3=O)cc1	/	/	4%	/	/
CCN(CC(=O)Nc1cc(Cl)ccc1C)C(=O)CCOc1ccccc1C	-9%	-14%	-7%	12%	-5%
COCCOC(=O)C(C#N)c1nc2ccccc2nc1N1CCN(Cc2ccccc2)CC1 (stereo not given)	5%	?	5%	10%	-13%
CN(C)c1ccc2nc3c(=O)[nH]c(=O)nc-3n(CC(O)C(O)C(O)CO)c2c1 (stereo not given)	20%	3%	28µM*	9%	?
O=C1NC(=Nc2ccccc2Cl)S/C1=C\c1cccc([N+](=O)[O-])c1	10%	-9%	-19%	5%	-23%
Cc1ccc2c(c1)c1c(c(=O)n(-c3cccc(Cl)c3)c(=O)n1C)n2C	/	/	-4%	/	/
Cc1[nH]n(C(N)=S)c(=O)c1C(c1ccccc1)C(C#N)C#N (stereo not given)	-9%	17%	-19%	1%	13%
Cc1ccc(/C=C2\SC(=S)N(NS(=O)(=O)c3ccc(C)cc3)C2=O)cc1	11%	45µM*	-30%	-3%	?
O=c1cc(CN2CCN(S(=O)(=O)c3cccc(Cl)c3)CC2)c2ccc(O)cc2o1	-7%	-9%	-18%	-12%	79µM*
O=C1C(=O)N(Cc2ccccc2)C(=O)N1CCN1C(=O)c2ccccc2C1=O	-11%	0%	-22%	2%	-5%
Clc1ccc(-c2csc(=Nc3cccnc3)n2CCCn2ccnc2)cc1Cl	7%	-7%	-1%	-2%	9%
COCCCNC(=O)C(C#N)c1nc2ccccc2nc1N1CCN(Cc2ccccc2)CC1 (stereo not given)	1%	79µM*	-8%	-48%	7%
CCOc1cccc(CNc2ccc(O)cc2)c1OCc1ccc(Cl)cc1	15%	35µM*	25µM*	-1%	25µM*
O=C1NN(c2ccccc2)C(=O)/C1=C\c1ccc(-c2cc([N+](=O)[O-])ccc2O)o1	-6%	79µM*	-28%	-23%	-4%
CC(C)c1nn2c(=O)cc(COC(=O)c3ccccc3NC(=O)COc3ccccc3)nc2s1	/	/	-23%	/	/
CSCCC(NS(=O)(=O)c1ccc(C)cc1)C(=O)NC1CCCCC1 (stereo not given)	-5%	14%	-19%	3%	5%
COc1ccc(C2C(=O)N(C3CCCCC3)CC(=O)N2CCc2ccc(C)cc2)cc1OC (stereo not given)	/	/	18%	/	/
O=c1cc(-c2ccccc2)nc2c(-c3ccccc3)c(C(F)(F)F)[nH]n12	-5%	18µM*	-23%	-5%	?
COc1ccc2c(CNCCc3ccc(SC)cc3)c(C(=O)O)n(Cc3ccc(F)cc3)c2c1	/	/	-18%	/	/
N#C/C(=C/c1ccc(Cl)cc1)c1nc(-c2ccc(Br)cc2)cs1	/	/	-3%	/	/
O=[N+]([O-])c1cc([N+](=O)[O-])c2oc(-c3ccccc3)c(Br)c2c1O	6%	20µM*	?	-7%	25µM*
Cc1ccc2nc(N3CCN(c4cccc(C(F)(F)F)c4)CC3)c3nnnn3c2c1	/	/	-23%	/	/
